Experimental data published in PubChem BioAssay.
Active and inactive are the calls of the source. Cut-off read from the data, not from the text of the source, unless noted: active = inhibition above about 80%; inactive = the rest.

Tests used:
[1] = growth inhibition, single agent or in combination, cell-based, chromothripsis tumors, cisplatin or BGB combos (AID 1671449); conditions: LFS_MB_P medulloblastoma cells;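 note: cells exposed for 96 hours; 0% = vehicle DMSO and 100% = killing by high DMSO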
[2] = growth inhibition, single agent and combos, cell-based, chromothripsis tumors, cisplatin or BGB combos (AID 1671450); conditions: HDN33 neuroblastoma cells, stronger effect = higher value;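 note: cells exposed to compound for four days; 0% = vehicle DMSO and 100% = cell killing by high DMSO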
[3] = growth inhibition, single agents and combos, ICB984, cell-based, cisplatin or BGB combos, synergistic combos for chromothripsis tumors (AID 1671451; call rule not given here;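 note: cells exposed for 96 hours before readout; 0% = vehicle DMSO and 100% = killing by high DMSO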); conditions: ICB984 medulloblastoma cells, drug combinations, stronger effect = higher value
[4] = growth inhibition, single agents and combos, LFS_MB_1R, cell-based, cisplatin or BGB combos, synergistic combos for chromothripsis tumors (AID 1671452); conditions: LFS_MB_1R medulloblastoma cells, stronger effect = higher value;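 note: cells exposed for 96 hours before readout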
[5] = growth inhibition, single agents and combos, HTB85, cell-based, BGB or cisplatin IC20 combos, synergistic combos for chromothripsis tumors (AID 1671453); conditions: HTB85 osteosarcoma cells, drug combinations, stronger effect = higher value;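 note: cells exposed for 96 hours before readout; 0% = vehicle DMSO and 100% = high DMSO killing control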
[6] = growth inhibition, single agents and combos, CRL2098, cell-based, BGB or cisplatin IC20 combos, synergistic combos for chromothripsis tumors (AID 1671454); conditions: CRL2098 osteosarcoma cells, drug combinations, stronger effect = higher value;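 note: cells exposed for 96 h before readout; 0% = vehicle DMSO and 100% = killing by high DMSO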
[7] = growth inhibition, single agents and combos, HD-MB03, cell-based, BGB or cisplatin IC20 combos, synergistic combos for chromothripsis tumors (AID 1671455; in the data active = inhibition above about 83%;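 note: 0% = vehicle DMSO and 100% = high DMSO as cytotoxic control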); conditions: HD-MB03 medulloblastoma cells, stronger effect = higher value
[8] = growth inhibition, single agents and combos, UWB1.289, cell-based, BGB or cisplatin combos, synergistic combos for chromothripsis tumors (AID 1671456); conditions: UWB1.289 ovarian carcinoma cells, stronger effect = higher value;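 note: cells exposed to compound for four days; 0% = vehicle DMSO and 100% = killing by high DMSO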
[9] = growth inhibition, single agents and combos, LFS_MB_2R, cell-based, cisplatin combos, synergistic combos for chromothripsis tumors (AID 1671457); conditions: LFS_MB_2R medulloblastoma cells, stronger effect = higher value;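 note: cells exposed to compound for four days before readout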
[10] = growth inhibition, MDA-MB-436, cell-based, BGB or cisplatin combos, synergistic combos for chromothripsis tumors (AID 1671458; call rule not given here;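 note: cells exposed for 96 hours; 0% = vehicle DMSO and 100% = killing by high DMSO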); conditions: MDA-MB-436 breast carcinoma growth inhibition, drug combinations, stronger effect = higher value
[11] = UWB1.289_BRCA1 ovarian cancer growth, cell-based, BGB or cisplatin combinations (AID 1671459); conditions: UWB1.289 BRCA1 ovarian carcinoma, drug combinations, stronger effect = higher value
[12] = drug combination toxicity in non-malignant astrocytes – cell-based, BGB or cisplatin IC20 combos, cytotoxicity control for chromothriptic childhood tumor combination screen (AID 1671460); conditions: Human astrocytes, viability inhibition, drug combinations, at 0.5 µM, stronger effect = higher value;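 note: cells exposed to compounds for 96 hours before viability readout; 0% = vehicle and 100% = killing control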
[13] = BT084 cell growth, single and combined drugs, ICGC_MB145, cisplatin and BGB IC40 combos (AID 1671461); conditions: BT084 medulloblastoma cells, drug combinations, stronger effect = higher value;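 note: cells exposed to drugs for 96 hours; 0% = vehicle DMSO and 100% = high DMSO full killing control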
[14] = RCMB18 cell growth, single agent and combined, cisplatin and BGB IC40 combos (AID 1671462); conditions: RCMB18 medulloblastoma cells, stronger effect = higher value;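 note: cells exposed to compound for four days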
[15] = CRL1545 cell growth, single agent and combined, cisplatin and BGB IC20 combos (AID 1671464); conditions: CRL1545 osteosarcoma cells, stronger effect = higher value;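 note: cells exposed to compound for 96 hours before readout; 0% = vehicle DMSO and 100% = high DMSO killing control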
[16] = at 0.5 µM, stronger effect = higher value
[17] = measured here: combination with BGB IC20, at 0.005 µM
[18] = measured here: combination with BGB IC40, at 0.005 µM
[19] = measured here: combination with BGB IC40, at 0.05 µM
[20] = measured here: combination with cisplatin, at 0.5 µM, stronger effect = higher value
[21] = measured here: combination with cisplatin, at 5 µM, stronger effect = higher value
[22] = measured here: with BGB IC20 combination, at 0.5 µM
[23] = measured here: with cisplatin IC20 combination, at 0.5 µM
[24] = measured here: 5 uM single agent, at 5 µM
[25] = measured here: combination with cisplatin, at 0.5 µM
[26] = measured here: combination with cisplatin, at 5 µM
[27] = measured here: with BGB IC20, at 0.5 µM
[28] = measured here: with BGB IC20, at 5 µM
[29] = measured here: with cisplatin IC20, at 0.5 µM
[30] = measured here: with cisplatin IC20, at 5 µM
[31] = measured here: combination with BGB at IC20, at 0.5 µM
[32] = measured here: combination with cisplatin at IC20, at 0.5 µM
[33] = measured here: combo with BGB at IC20, at 0.5 µM
[34] = measured here: combo with cisplatin at IC20, at 0.5 µM
[35] = measured here: inhibition with BGB combination, at 0.05 µM
[36] = measured here: inhibition with cisplatin combination, at 0.05 µM
[37] = measured here: BGB combination, at 0.5 µM
[38] = measured here: BGB combination, at 5 µM
[39] = measured here: cisplatin combination, at 0.5 µM
[40] = measured here: cisplatin combination, at 5 µM
[41] = BGB combination, concentration series, at 5 µM
[42] = cisplatin combination, concentration series, at 5 µM
[43] = measured here: combo with BGB IC20
[44] = measured here: combo with cisplatin IC20
[45] = cisplatin combination, at 0.5 µM
[46] = measured here: BGB IC40 combination 0.05 uM, at 0.05 µM
[47] = measured here: BGB IC40 combination, at 0.05 µM

Structure (SMILES): CC(C)(O)[C@H]1CC[C@@](C)(C2[C@@H](O)C[C@@]3(C)[C@@H]4C[C@H](O)C5C(C)(C)[C@@H](O)CCC56CC46CC[C@]23C)O1 (stereo partly specified)
- inhibition [1, 16]: -20.9% (inactive)
- inhibition [1, 17]: -17.4%
- inhibition [1, 18]: 78.4%
- inhibition [1, 19]: -19.9%
- inhibition [1, 20]: -28%
- inhibition [1, 21]: -7.56%
- inhibition ([2]; BGB combo, at 5 µM): -24.9%
- inhibition ([2]; at 0.5 µM): 2.8% (inactive)
- inhibition ([2]; cisplatin combo, at 5 µM): -13.8%
- inhibition [2, 22]: -6.04%
- inhibition [2, 23]: 14.5%
- inhibition ([2]; single agent, at 5 µM): -12.8%
- inhibition ([3]; BGB IC20 combo, at 0.005 µM): -5.6%
- inhibition ([3]; BGB IC40 combo, at 0.005 µM): -12.2%
- inhibition ([3]; BGB IC40 combo, at 0.05 µM): -16.5%
- inhibition ([3]; at 0.5 µM): -16.2% (inactive)
- inhibition ([3]; cisplatin combo, at 0.05 µM): -22.4%
- inhibition ([3]; cisplatin combo, at 0.5 µM): -30.1%
- inhibition ([3]; cisplatin combo, at 5 µM): -15.7%
- inhibition [3, 24]: -12.4%
- inhibition ([4]; at 0.5 µM): -15.4% (inactive)
- inhibition [4, 19]: -5.25%
- inhibition [4, 25]: -36.6%
- inhibition [4, 26]: -6.73%
- inhibition ([5]; at 0.5 µM): -5.42% (inactive)
- inhibition [5, 27]: 4.96%
- inhibition [5, 28]: -8.72%
- inhibition [5, 29]: -17.2%
- inhibition [5, 30]: -11.8%
- inhibition ([5]; single agent, at 5 µM): 5.09%
- inhibition ([6]; at 0.5 µM): -14.8% (inactive)
- inhibition [6, 31]: -24.4%
- inhibition [6, 32]: -18.8%
- inhibition ([7]; at 0.5 µM): -9.5% (inactive)
- inhibition [7, 33]: -9.93%
- inhibition [7, 34]: -11.4%
- inhibition ([8]; at 0.5 µM): 0.78% (inactive)
- inhibition [8, 35]: -14.1%
- inhibition [8, 36]: -5.37%
- inhibition ([9]; at 0.5 µM): -6.35% (inactive)
- inhibition [9, 25]: -24.6%
- inhibition [9, 26]: -28.9%
- inhibition ([10]; at 0.5 µM): -12% (inactive)
- inhibition [10, 37]: -4.92%
- inhibition [10, 38]: -19.3%
- inhibition [10, 39]: -27.4%
- inhibition [10, 40]: -20.3%
- inhibition [11, 41]: 9.93%
- inhibition ([11]; at 0.5 µM): -4.21% (inactive)
- inhibition [11, 42]: 7.75%
- inhibition [12]: 0.26% (inactive)
- inhibition [12, 43]: 10.1%
- inhibition [12, 44]: -8.09%
- inhibition ([13]; at 0.5 µM): -8.31% (inactive)
- inhibition [13, 45]: -3.58%
- inhibition ([13]; cisplatin combination, at 5 µM): -121%
- inhibition [13, 46]: -25.1%
- inhibition ([13]; single agent, at 5 µM): -6.41%
- inhibition ([14]; at 0.5 µM): -30.6% (inactive)
- inhibition ([14]; cisplatin combo, at 5 µM): -6.31%
- inhibition [14, 47]: -14.5%
- inhibition [14, 25]: -79%
- inhibition ([14]; single agent, at 5 µM): -0.285%
- inhibition ([15]; at 0.5 µM): 8.92% (inactive)
- inhibition [15, 22]: -5.47%
- inhibition [15, 23]: 14.8%
- inhibition ([15]; single agent, at 0.05 µM): -11.3%
- inhibition ([15]; single agent, at 5 µM): -13%

Structure (SMILES): O=c1ccn(C2CC(O)C(CO)O2)c(=O)[nH]1 (stereo unspecified)
- inhibition [1, 16]: -18.8% (inactive)
- inhibition [1, 17]: -7.41%
- inhibition [1, 18]: -27.4%
- inhibition [1, 19]: -29.5%
- inhibition [1, 20]: -37.9%
- inhibition [1, 21]: -35.5%
- inhibition ([2]; BGB combo, at 5 µM): -20.7%
- inhibition ([2]; at 0.5 µM): -36.9% (inactive)
- inhibition ([2]; cisplatin combo, at 5 µM): -20.7%
- inhibition [2, 22]: -38.7%
- inhibition [2, 23]: -41.3%
- inhibition ([2]; single agent, at 5 µM): -10.1%
- inhibition ([3]; BGB IC20 combo, at 0.005 µM): 4%
- inhibition ([3]; BGB IC40 combo, at 0.005 µM): -31.4%
- inhibition ([3]; BGB IC40 combo, at 0.05 µM): -22%
- inhibition ([3]; at 0.5 µM): -20.1% (inactive)
- inhibition ([3]; cisplatin combo, at 0.05 µM): -25.4%
- inhibition ([3]; cisplatin combo, at 0.5 µM): -21.2%
- inhibition ([3]; cisplatin combo, at 5 µM): -29.4%
- inhibition [3, 24]: -22%
- inhibition ([4]; at 0.5 µM): -29.6% (inactive)
- inhibition [4, 19]: -35%
- inhibition [4, 25]: -32.9%
- inhibition [4, 26]: -47.4%
- inhibition ([5]; at 0.5 µM): -20.1% (inactive)
- inhibition [5, 27]: -39.5%
- inhibition [5, 28]: -39.3%
- inhibition [5, 29]: -5.42%
- inhibition [5, 30]: -49.8%
- inhibition ([5]; single agent, at 5 µM): -26.7%
- inhibition ([6]; at 0.5 µM): -68.3% (inactive)
- inhibition [6, 31]: -48.5%
- inhibition [6, 32]: -72.4%
- inhibition ([7]; at 0.5 µM): -3.73% (inactive)
- inhibition [7, 33]: -8.35%
- inhibition [7, 34]: -4.82%
- inhibition ([8]; at 0.5 µM): 0.16% (inactive)
- inhibition [8, 35]: -21%
- inhibition [8, 36]: -1.45%
- inhibition ([9]; at 0.5 µM): -20.5% (inactive)
- inhibition [9, 25]: -18.3%
- inhibition [9, 26]: -78.5%
- inhibition ([10]; at 0.5 µM): -14.8% (inactive)
- inhibition [10, 37]: -6.54%
- inhibition [10, 38]: -25.5%
- inhibition [10, 39]: -29.1%
- inhibition [10, 40]: -17%
- inhibition [11, 41]: -3.77%
- inhibition ([11]; at 0.5 µM): 0.57% (inactive)
- inhibition [11, 42]: 10.4%
- inhibition [12]: 3.18% (inactive)
- inhibition [12, 43]: -6.85%
- inhibition [12, 44]: 4.49%
- inhibition ([13]; at 0.5 µM): -24.6% (inactive)
- inhibition [13, 45]: -0.373%
- inhibition ([13]; cisplatin combination, at 5 µM): 1.74%
- inhibition [13, 46]: 26.6%
- inhibition ([13]; single agent, at 5 µM): -10.6%
- inhibition ([14]; at 0.5 µM): -15.4% (inactive)
- inhibition ([14]; cisplatin combo, at 5 µM): 1.69%
- inhibition [14, 47]: 3.1%
- inhibition [14, 25]: 9.29%
- inhibition ([14]; single agent, at 5 µM): -204%
- inhibition ([15]; at 0.5 µM): -20.7% (inactive)
- inhibition [15, 22]: -5.72%
- inhibition [15, 23]: -31.1%
- inhibition ([15]; single agent, at 0.05 µM): -46.2%
- inhibition ([15]; single agent, at 5 µM): -14.8%
